Test results as given in PubChem BioAssay (EPA / NIEHS).
Active and inactive are the calls of the source. Rule for the calls: active = hit-call score of the fitted dose curve at least 0.9, where 1 is the maximum; inactive = score below 0.9.

The compounds below were run on Cytochrome P450 (CYP24A1), CYP24A1 (gene 1591) (assay: LTEA_HepaRG_CYP24A1: Life Technologies and Expression Analysis (LTEA) Assay for Cytochrome P450 (CYP24A1) using HepaRG (AID 2283478)). Conditions: mRNA level, 48 h; actives raise or lower the signal.
Experimental: LTEA_HepaRG is a cell based, multiplexed-readout assay that uses HepaRG, a human liver cell line, with measurements taken at 48 hours after chemical dosing on a 96-well plate.LTEA_HepaRG_CYP24A1 is one of 102 assay component(s) measured in the LTEA HepaRG cell culture assay. It is a marker of NR mediated metabolism.Data from the assay component LTEA_HepaRG_CYP24A1 was analyzed into 1 endpoint. This assay endpoint, LTEA_HepaRG_CYP24A1, was analyzed with bidirectional fitting relative to DMSO as the negative control and baseline of activity. Using a type of inducible reporter, measures of mRNA induction for gain or loss-of-signal activity can be used to understand regulation of transcription factor activity. To generalize the intended target to other relatable targets, this assay endpoint is annotated to the cyp intended target family, where the subfamily is xenobiotic metabolism.
A total of 1060 chemcials from the ToxCast library were tested in eight-point concentration-response experiments. Cell culture and cytotoxicity assays were conducted at Thermo Fisher Scientific's Custom Services facility (Madison, WI). A single lot of human HepaRG cells (Thermo Fisher Scientific, Frederick, MD) was used for the cell culture experiments. 96-well format collagen type I coated plates of human HepaRG cells were prepared using established methods. Briefly, cryopreserved HepaRG cells were thawed, plated at a density of approximately 100,000 cells/well in HepaRG Thaw, Plate, and General Purpose media (HPRG770, Thermo Fisher Scientific), and incubated for 48 hours. 0.5% DMSO was selected as vehicle control to balance the requisite need of DMSO in HepaRG cultures to maintain differentiation (for example, baseline metabolism, proportions of hepatocytes vs. cholangiocytes), while enabling further hepatic receptor pathway activation (for example, PXR and CAR) in response to chemical exposure. 48 hours after plating, the culture medium was replaced with HepaRG Serum-Free Incudtion Media. Cells were exposed to each test chemical in duplicate and maintained in CO2 incubators for another 48 hours. Chemical plates were thawed to room temperature and 200x concentrations of treatment groups were prepared. 8-point conentration-reponse curves were made with the highest exposure at 100 uM, followed by half-log dilutions, all in 0.5% DMSO. Each test plate contained variouse controls, induction positive controls (1mM phenobarbital), cytotoxicity positive controls ([…] aflatoxin B1), vehicle controls (0.5% DMSO), and total lysis controls (0.5% DMSO). Cell morphology images were taken using an Essen IncuCyte FLR automated microscope, with six 96-well plates imaged in about 24 minutes. Images were captured and exported and JPEG files. Spent culture media was transfered to black-well plates for the LDH assay, and remaining media was sorted at -80 C for later use. Cells were treated with RLT buffer and frozen until shipped for gene expression analysis. Total RNA was isolated from the cell suspension in 75 uL of Buffer RLT (Qiagen, Germantown, MD 20874) by Quintiles/Expression Analysis (Durham, NC) using a custom isolation procedure. Total RNA from each plate well was transferred to a preamplification plate. Fluidigm's 96.96 Dynamic ArrayTM (Fluidigm, Amsterdam, the Netherlands) technology was used for gene expression analyses by quantitative reverse transcription polymerase chain reaction (qRT-PCR, performed by Quintiles/Expression Analysis, Durham, NC)89. Standard TaqManTM Assays (Applied Biosystems/ThermoFisher Scientific, Foster City, CA) were used to assess the expression of 93 genes selected based on their selectivity and sensitivity to important hepatic receptors known to be modulated by environmental chemicals; importance in human hepatocyte functionality; and hepatotoxicity. […]

outcome, inactive:
CC(C)(O)c1ccc(CNC(=O)c2cccnc2Oc2ccc3nonc3c2)cc1
O=C(OCCCCCCOC(=O)c1ccccc1)c1ccccc1
CC(C)(C)c1cc(/C=C2\SC(N)=NC2=O)cc(C(C)(C)C)c1O
O=C(O)c1ccccc1C(=O)OCc1ccccc1
CCCCCCCCCCCC[N+](C)(C)C
CO[C@H]1/C=C/O[C@@]2(C)Oc3c(C)c(O)c4c(O)c(c(/C=N/N5CCN(C)CC5)c(O)c4c3C2=O)NC(=O)/C(C)=C\C=C\[C@H](C)[C@H](O)[C@@H](C)[C@@H](O)[C@@H](C)[C@H](OC(C)=O)[C@@H]1C
CC1(C)NC(=O)N(c2ccc([N+](=O)[O-])c(C(F)(F)F)c2)C1=O
COc1cccc([C@H](O)C2CCN(CCc3ccc(F)cc3)CC2)c1OC
O=c1c(-c2ccc(O)cc2)coc2cc(O)cc(O)c12
Cc1c2ccccc2c(C)c2c1ccc1ccccc12
Clc1ccccc1C(c1ccccc1)(c1ccccc1)n1ccnc1
Cc1cccc2ccccc12
O=c1[nH]sc2ccccc12
COCC(C)OCC(C)OCC(C)O (stereo not given)
CN(C)C(=O)C1(N2CCCCC2)CCN(CC[C@@]2(c3ccc(Cl)c(Cl)c3)CN(C(=O)c3ccccc3)CCO2)CC1
Oc1ccc2ccccc2c1
CCCCCc1ccc(N)cc1
Cc1ccc2oc(CN(Cc3ccccc3)C(=O)Nc3c(F)cc(F)cc3F)c(-c3ccc(Cl)cc3)c2c1
c1ccc2ccccc2c1
CN1C(=O)CC[C@H]1c1cccnc1
CCCCCCCC[Si](OCC)(OCC)OCC
CCCC(=O)OCCC(C)C
c1ccc(C[n+]2cccc3ccccc32)cc1
CCCCCCCCCC(=O)O
OCCO
CCCOC(=O)c1cc(O)c(O)c(O)c1
O=C(O)c1ccccc1-n1cc(C(=O)O)c(=O)c2cc(Nc3c(F)cc(F)cc3Cl)c(Cl)cc21
Cc1oc2c(NC(=O)c3c(Cl)cccc3Cl)cccc2c1C(C)(C)O
OC12N=C(c3ccccc3)SC1Cc1cc(Cl)ccc12 (stereo not given)
O=C(O)Cn1c(=O)n(Cc2ccc(Br)cc2F)c(=O)c2ccc(Cl)cc21
Oc1ccccc1
CC(C)(c1cc(Br)c(O)c(Br)c1)c1cc(Br)c(O)c(Br)c1
CCCCCCCCOC(=O)c1cc(O)c(O)c(O)c1
COc1ccc2cc(S(=O)(=O)N[C@H](CC(=O)N[C@H](Cc3ccc(CN4[C@H](C)CCC[C@@H]4C)cc3)C(=O)N(C)C(C)C)c3ccc4c(c3)OCO4)ccc2c1
CN(C[C@@H](CC[N+]12CCC(C3CCCCC3)(CC1)CC2)c1ccc(Cl)c(Cl)c1)C(=O)c1cc(C(F)(F)F)cc(C(F)(F)F)c1
Cc1occc1C(=O)Nc1ccc(C(=O)N2CCC(F)(F)/C(=C\C(=O)N3CCC(N4CCCCC4)CC3)c3ccccc32)cc1
CN(C)c1ccc(C(=C2C=CC(=[N+](C)C)C=C2)c2ccc(N(C)C)cc2)cc1
NC(=O)c1nc(-c2cccc(-c3cc(F)ccc3OCC(F)(F)C(F)(F)F)c2)n[nH]1
CCCCCCCCOc1ccc(C(=O)c2ccccc2)c(O)c1
Cc1cc2c(cc1C(F)(F)F)N(C(=O)Nc1ccc(Oc3cccnc3C)nc1)CC2
